High-throughput results: PubChem, National Center for Advancing Translational Sciences (NCATS)
An excerpt weighted towards active compounds, which were near 10% of everything screened.
ALDH1A1 inh: qHTS Assay for Inhibitors of Aldehyde Dehydrogenase 1 (ALDH1A1); Aldehyde dehydrogenase 1A1 (Homo sapiens), P00352; Purified ALDH1A1, NADH fluorescence, propionaldehyde substrate; Potency, µM (series often up to 75.3 µM), without a hit: at the top dose activity, negative = inhibition, hits mostly inhibitors; 7.3% of 220,000 active; active = well fitted inhibition curve with a large enough effect, not every such curve was filed as active; inconclusive = small, poorly fitted or top-dose-only effect, or another doubt; inactive = no such curve, though single readings can be large or run the other way;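 note: potency is the fitted concentration of half-maximal effect; plate controls were no enzyme wells and a reference inhibitor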
Target sequence (P00352 whole entry, looked up): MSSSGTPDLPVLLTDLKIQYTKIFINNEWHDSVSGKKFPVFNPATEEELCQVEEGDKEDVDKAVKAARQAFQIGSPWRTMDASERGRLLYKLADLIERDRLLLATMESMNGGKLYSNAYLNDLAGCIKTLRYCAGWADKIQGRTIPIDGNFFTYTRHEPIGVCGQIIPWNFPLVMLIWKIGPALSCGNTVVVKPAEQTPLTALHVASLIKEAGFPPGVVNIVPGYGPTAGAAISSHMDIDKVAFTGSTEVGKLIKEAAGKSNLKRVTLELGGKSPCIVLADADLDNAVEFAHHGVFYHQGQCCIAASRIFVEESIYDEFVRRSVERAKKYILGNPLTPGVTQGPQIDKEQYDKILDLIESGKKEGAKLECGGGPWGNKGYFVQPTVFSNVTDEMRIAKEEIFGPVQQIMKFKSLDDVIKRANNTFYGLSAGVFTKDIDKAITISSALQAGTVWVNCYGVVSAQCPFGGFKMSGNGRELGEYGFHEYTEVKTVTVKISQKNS
PNC assembly inh: High Content Assay for Compounds that inhibit the Assembly of the Perinucleolar Compartment. 3.1% of 140,000 active. AID 2417, 2010. PC3M PTB-GFP, PNC prevalence imaging, 16 h; stronger effect = lower value. activity change (PNC), negative = inhibition, % at 10 µM;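 active = readout at or below -70, meaning at least 70% loss of cells showing the perinucleolar compartment, a nuclear body marking cancer cells; inconclusive = readout between -30 and a set limit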;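 note: plate controls were DMSO wells for no effect and camptothecin positive control wells for full effect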
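Read-out is percentage of cells bearing a perinucleolar compartment, from automated 20x imaging of fixed, Hoechst-stained PC3M PTB-GFP cells. Cells were seeded 4 h, then exposed 16 h to compound (23 nl of library stock) in duplicate plates.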
HPGD block: qHTS Assay for Inhibitors of HPGD (15-Hydroxyprostaglandin Dehydrogenase); Potency, µM, without a hit: at the highest dose activity change, negative = inhibition, most hits filed as inhibitors; AID 894, 2007; 15-hydroxyprostaglandin dehydrogenase [NAD(+)] (Homo sapiens), P15428; purified HPGD, NADH fluorescence kinetic, PGE2 substrate; 4.3% of 150,000 active; active = well fitted inhibition curve with a large enough effect, not every such curve was filed as active; inconclusive = small, poorly fitted or top-dose-only effect, or another doubt; inactive = no such curve, though single readings can be large or run the other way; note: potency is the fitted concentration of half-maximal effect
Target sequence (P15428 whole entry, looked up): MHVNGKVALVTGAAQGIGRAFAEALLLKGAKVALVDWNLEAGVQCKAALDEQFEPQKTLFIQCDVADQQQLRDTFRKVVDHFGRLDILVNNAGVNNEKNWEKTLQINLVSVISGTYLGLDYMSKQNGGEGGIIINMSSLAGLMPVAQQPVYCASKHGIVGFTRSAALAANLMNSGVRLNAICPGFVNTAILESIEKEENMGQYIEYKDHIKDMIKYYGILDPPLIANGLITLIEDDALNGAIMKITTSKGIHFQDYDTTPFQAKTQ
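20 nM HPGD preincubated 15 min at room temperature with compound in 50 mM Tris-HCl pH 8, 0.01% Tween 20. Started with 1 mM NAD+ and 30 uM prostaglandin E2; NADH fluorescence (360/450 nm) read 5 times over 30-s intervals, last minus first.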
GLA spleen mod: qHTS Assay for Inhibitors and Activators of Human alpha-Galactosidase From Spleen Homogenate. AID 2107, 2009. 0.008% of 240,000 active. Potency, µM (titrated, usually from 80 µM), for the others: at the highest dose activity change, negative = inhibition, most hits filed as inhibitors. human spleen homogenate, 4MU-alpha-Gal fluorescence, 40 min;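 note: potency is the fitted concentration of half-maximal effect; 0% = enzyme with vehicle and -100% = no enzyme basal signal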
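Spleen homogenate 1 ug + cpd (titration) + 4-MU-alpha-D-galactopyranoside 1 mM; 37C 40 min; 50 mM citrate/phosphate pH 5.0, 0.01% Tween-20; stop pH 10; fluorescence 365/440; AC50 via Hill.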
ALOX12 inhib: qHTS Assay for Inhibitors of 12-hLO (12-human lipoxygenase); Polyunsaturated fatty acid lipoxygenase ALOX12 (Homo sapiens), P18054; purified 12-hLO, xylenol orange hydroperoxide absorbance; Potency, µM (titrated, usually from 57.1 µM), inactives show top-dose activity change, negative = inhibition, most hits filed as inhibitors; 0.12% of 150,000 active; AID 1452, 2008; note: potency is the fitted concentration of half-maximal effect; nearly all actives have a fitted effect of over 55% in size
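Purified human 12hLO (150 nM), preincubated 15 min with compound, then 40 uM arachidonic acid for 30 min, room temperature, Hepes pH 7.0 with 0.01% Triton X-100. Hydroperoxide detected by ferrous iron/xylenol orange; 573/405 nm absorbance ratio gives reaction progress.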
GLA inh pH 4.5: qHTS Assay for Inhibitors of Human alpha-Galactosidase at pH 4.5 | purified enzyme, 4-MU-alpha-Gal fluorescence, pH 4.5 | activity change, negative = inhibition, % at 105 µM | 230,000 tested, under 10 active | AID 1467, 2008;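 note: 0% = full activity with enzyme and -100% = basal without enzyme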
* marks the source's active call; other numbers are inactive results; ? = inconclusive; . = not tested or not shown; [ ] = another dose, or the depositor's remark. Unless noted, calls come from the whole dose curve; as a rule, active = well fitted curve in the direction sought with a large enough effect; inconclusive = small, poorly fitted or top-dose-only effect, or another doubt; inactive = no such curve, though single readings can be large; an effect the other way counts as inactive or inconclusive. Unless noted, % is set by controls: 0 for no effect and ±100 for the full control effect.

SMILES	ALDH1A1 inh	PNC assembly inh	HPGD block	GLA spleen mod	ALOX12 inhib	GLA inh pH 4.5
Cc1cc(OCC(=O)O)c2c3c(c(=O)oc2c1)CCCC3	?	34	?	-1%	2%	4
Oc1c(Br)cc(Br)cc1Br	-1%	.	-9%	5%	-7%	.
Cc1ccc2c(c1)=C/C(=C\c1c(O)[nH]c(=S)[nH]c1=O)C(=O)N=2	3.5µM*	?	-15%	-6%	-6%	-3
Cc1ccc(N2C(=O)NC(=O)/C(=C/c3ccc(OC(=O)c4cccs4)cc3)C2=O)cc1	?	57	28µM*	7%	-8%	10
O/N=C/c1c[nH]c2ccccc12	8%	?	7.1µM*	0%	-5%	3
CC(=O)Nc1ccccc1C(=O)OCc1ccc(C(=O)c2ccccc2)cc1	?	10	25µM*	-3%	0%	12
ClC(Cl)c1ccccc1	-7%	.	-1%	2%	-1%	.
Cc1cc(OCC(=O)Nc2c(C)n(C)n(-c3ccccc3)c2=O)c2c3c(c(=O)oc2c1)CCC3	3.2µM*	20	?	-4%	0%	4
COc1ccc(CCN(C)Cc2ccc(F)cc2F)cc1OC	?	?	-8%	3%	3%	-2
CCn1nc(-c2ccccc2)nc2c(=O)n(C)c(=O)nc1-2	?	-100*	-14%	5%	-6%	-1
O=C(NCP(=O)(O)O)c1cccnc1	7%[13.5 µM]	.	-4%	.	-4%[11.4 µM]	.
Cc1cccc(-n2c(O)c(/C=N/NC(=O)c3ccncc3)c(=O)[nH]c2=O)c1	.	.	.	-1%	.	1
Nc1ccc([N+](=O)[O-])cc1N	-1%	.	-3%	-2%	-9%	.
C=CCN(CC=C)Cc1c[nH]c2ccccc12	?	-7	-15%	-2%	-6%	1
CC(C)(C)c1cc(C#N)cc(Br)c1OP(=O)(Oc1c(Br)cc(C#N)cc1C(C)(C)C)c1ccccc1	14%[13.5 µM]	.	-9%	.	5%[11.4 µM]	.
COc1ccc(-c2noc(CN3C(=O)c4ccccc4C3=O)n2)cc1	-4%	?	20µM*	3%	1%	5
Cc1cc(/C=C2\C(=O)NC(=O)N(Cc3ccco3)C2=O)c(C)n1-c1ccc(O)cc1	?	.	.	13%	.	-6
Cc1ccccc1-n1c(O)c(/C=N/Nc2nc3c(c(=O)n(C)c(=O)n3C)n2C)c(=O)[nH]c1=S	13µM*	25	-19%	5%	-13%	-2
COc1ccc(N2C(=O)NC(=O)/C(=C/c3cccc(OC(=O)c4cccs4)c3)C2=O)cc1Cl	?	?	32µM*	-17%	-19%	-2
CCOC(=O)c1c(N)n(Cc2ccc(OC)cc2)c2nc3ccccc3nc12	?	9	?	?	-28%	?
CON(C)C(=O)Nc1ccc(Cl)cc1	4%	-121*	-6%	4%	-2%	-9
O=C(Oc1ccc(S(=O)(=O)F)cc1F)c1ccccc1Cl	0%[13.5 µM]	.	-14%	.	2%[11.4 µM]	.
CCCCCCCCCCCCC/C=C/[C@@H](O)[C@@H](N)COP(=O)(O)O	16%	.	-3%	0%	-1%[0.00818 µM]	2
CCCCN1CCC(O)(c2ccccc2)C(C(=O)c2ccccc2)C1 (configuration not stated)	0.11µM*	34	-22%	-10%	5%	-7
O=c1c2cc(Cl)cc(Cl)c2nc(CN2CCOCC2)n1-c1ccccc1F	14µM*	?	-16%	-6%	-3%	8
SMILES	ALDH1A1 inh	PNC assembly inh	HPGD block	GLA spleen mod	ALOX12 inhib	GLA inh pH 4.5
CNC[C@H](O)c1ccc(O)c(OC)c1	6%[20.9 µM]	.	-1%	-1%[29.1 µM]	-3%[25.6 µM]	7
COc1cccc(Oc2c(C)oc3cc(OC(=O)N(C)C)ccc3c2=O)c1	22µM*	1	-18%	-3%	-11%	.
CC1(C)[C@H](C(=O)O[C@H](C#N)c2cccc(Oc3ccccc3)c2)[C@@H]1C=C(Br)Br	.	.	.	7%	.	.
N#Cc1c(/N=C/c2c(O)n(Cc3ccco3)c(=O)[nH]c2=O)sc2c1CCCC2	28µM*	54	-23%	-18%	-18%	-4
COc1ccc2c3c1O[C@@H]1C(=O)CC[C@@]4(O)[C@@H](C2)N(CC2CC2)CC[C@]314	.	.	.	.	-3%	.
Clc1ccc(N2C[C@H]3CC[C@@H](C2)N3)nn1	.	.	.	.	-10%	.
CCCCC/C=C\C/C=C\C/C=C\C/C=C\CCCC(=O)OCCN	?	.	-13%	-3%	4%[0.00818 µM]	-5
Cc1nc2ccc(Nc3nc4cc(S(=O)(=O)N5CCOCC5)ccc4o3)cc2s1	3.5µM*	?	8.9µM*	2%	-2%	0
CN1C[C@@H](CS(=O)(=O)N(C)C)C[C@H]2c3cccc4c3c(cn4C)C[C@@H]21	.	.	.	.	-3%	.
CN1CCC(C)(O)C2CCCCC21 (configuration not stated)	10µM*	.	.	-5%	.	3
O=C(c1ccco1)N1CCC2(CC1)CN(Cc1ccncc1)C2	13µM*	.	-4%	-7%	-1%	.
O=C1NC(=O)N(Cc2ccco2)C(=O)/C1=C/C=C/c1ccco1	.	.	.	-11%	.	-6
COc1ccc(-n2c(=O)[nH]c3ccccc3c2=O)c(OC)c1	2%	-11	-12%	10%	6%	14
Cc1ccc(-n2c(C)cc(/C=C3/C(=O)NC(=O)N(Cc4ccco4)C3=O)c2C)cc1	14µM*	13	?	1%	-4%	1
Cc1coc2c1CCC(C)C2 (configuration not stated)	?	.	-5%	12%	-5%	.
C[C@@]12CC[C@H]3[C@@H](CC=C4C[C@H](OS(=O)(=O)O)CC[C@]43C)[C@H]1CCC2=O	.	.	.	.	2%	.
CCC#N	?	.	-17%	10%	0%	.
Nc1ccc(Cl)cc1C(=O)c1ccccc1Cl	-3%	?	-9%	-3%	-3%	-14
CC(=O)OCC1=C[C@H]2[C@@H]3C(C)(C)[C@]3(OC(=O)Cc3ccccc3)C[C@@H](C)[C@]2(O)[C@@H]2C=C(C)C(=O)[C@@]2(O)C1	.	.	.	-5%	.	.
O=C(c1cc(-c2cccnc2)nc2ccc(Cl)cc12)N1CCC2(CC1)OCCO2	7.1µM*	8	-9%	6%	-3%	-1
